# KCNQ2 block = KCNQ2 (rat) channel inhibition | O88943 | CHO-K1 KCNQ2, FluxOR thallium flux, 20 min; active compounds read low | B-score at 10 µM | hit rate 1.1% among 310,000 | AID 2156;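 active means fluorescence ratio B-score at most minus 3 library SDs, with starting brightness B-score within 2 library SDs, cut at about -5.5 in these data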
# KCNQ2 enhance = KCNQ2 (rat) channel potentiation | AID 2239 | hit rate 0.54% among 310,000 | CHO-K1 KCNQ2, FluxOR thallium flux fluorescence; active compounds read high | B-score at 10 µM;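 active means fluorescence ratio B-score at least 3 SD of library B-scores, with initial fluorescence B-score within 3 of them, cut at about 5.3 in these data; same plate scores as AID 2156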;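 further: B-score of peak minus minimum over baseline fluorescence ratio after K+ and Tl+ stimulus; positive B-score means potentiation of KCNQ2 with more thallium influx and brighter signal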
# Kir21 conf inh = confirmation of mouse Kir2.1 potassium channel inhibitors; shares compounds with KCNQ2 enhance; Kir2.1-expressing cells, FluxOR thallium flux fluorescence; active compounds read low; Tl flux remaining, % of negative control (active compounds read low), % at 10 µM; hit rate 41% among 2,300;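 active means Primary-screen hit whose thallium flux fell at least 3 control SD below untreated wells in both duplicates, with normal baseline fluorescence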;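 further: 0% = blank wells without stimulus and 100% = stimulated no-compound controls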
# Target sequence (P35561 whole entry, looked up): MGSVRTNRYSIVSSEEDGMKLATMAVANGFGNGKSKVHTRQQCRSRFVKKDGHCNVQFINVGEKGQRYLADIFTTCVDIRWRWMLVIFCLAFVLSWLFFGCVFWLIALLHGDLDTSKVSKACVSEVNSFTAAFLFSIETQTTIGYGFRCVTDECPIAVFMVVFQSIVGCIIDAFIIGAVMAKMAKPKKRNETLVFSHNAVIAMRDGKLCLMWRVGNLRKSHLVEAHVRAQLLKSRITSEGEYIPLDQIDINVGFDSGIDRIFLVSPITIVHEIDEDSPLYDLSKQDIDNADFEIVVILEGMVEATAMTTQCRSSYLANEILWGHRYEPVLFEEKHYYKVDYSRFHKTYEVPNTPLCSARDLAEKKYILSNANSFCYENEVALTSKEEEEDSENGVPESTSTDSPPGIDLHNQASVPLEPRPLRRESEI
# HEK293 Tl flux = counter-screen for Kir2.1 inhibitors: effect in parental HEK293 cells; FluxOR thallium flux fluorescence; 0% = unstimulated blank wells; FluxOR signal as % of negative control (100 = no effect), % at 10 µM; AID 2105; shares compounds with KCNQ2 enhance; hit rate 19% among 2,300;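 active means dye signal at least 3 control SD above or below untreated wells in both duplicates, raw fluorescence within 3, either direction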;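 further: percent is based on the flux ratio of peak minus minimum fluorescence over baseline F0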
# CHO-K1 ctr = parental CHO-K1 activity in KCNQ2 potentiator counter-screen | shares compounds with KCNQ2 enhance | parental CHO-K1 cells, FluxOR thallium flux fluorescence; zero = vehicle mean+3SD, 100% = vehicle-minus-blank window | activity increase over 3SD of controls, % at 10 µM | hit rate 43% among 1,200 | AID 2282;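 active means signal rise of at least 3 SD above the untreated control mean, in both duplicate wells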;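 further: counter screen of KCNQ2 potentiator hits so any rise reflects channel-independent effects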
# KCNQ1 pot spec = tests whether KCNQ2 potentiators also act on human KCNQ1 | CHO KCNQ1 stable, FluxOR thallium flux fluorescence; beyond 3SD, as % of vehicle-control signal | shares compounds with KCNQ2 enhance | hit rate 28% among 1,200 | activation over 3SD threshold, % at 10 µM;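 active means fluorescence ratio rise of at least 3 SD of vehicle wells above their mean, in both replicate wells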;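 further: 0% = vehicle mean plus 3 SD and 100% = vehicle minus unstimulated blank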
# KCNQ2 pot confirm = confirmation of rat KCNQ2 potassium channel potentiators; shares compounds with KCNQ2 enhance; CHO-KCNQ2 cells, FluxOR thallium flux fluorescence; potentiation, less the hit threshold, % at 10 µM; hit rate 68% among 1,200; AID 2287;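 active means fluorescence ratio rising 3 SD or more over the vehicle control mean in both replicates, plus primary screen hit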;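 further: peak minus minimum thallium fluorescence divided by baseline after K/Tl stimulus; 0% = vehicle mean plus 3 SD and 100% = vehicle minus unstimulated blank difference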
# Kir21 spec = mouse Kir2.1 off-target activity of KCNQ2 potentiators | hit rate 2% among 1,200 | AID 2345 | activity over 3SD threshold, % at 10 µM | HEK293 Kir2.1, FluxOR thallium flux fluorescence | shares compounds with KCNQ2 enhance;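 active means fluorescence ratio rise of at least 3 SD above the vehicle-control mean, seen in both replicates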;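 further: 0% = vehicle mean plus 3 SD and 100% = vehicle minus no-stimulus blank window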
# KCNQ2 W236L MoA = potentiates the retigabine-insensitive rat KCNQ2 W236L mutant channel | shares compounds with KCNQ2 enhance | CHO KCNQ2-W236L, automated patch clamp current | current increase over 3SD of negative controls (%), active compounds read high, % at 25 µM | hit rate 10% among 940;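 active means current increase at least 3 SD of the untreated controls above them in both duplicate recordings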
# * = called active by the depositor; i = inactive; x = no result shown. Shown are actives, neighbours in structure and some others; about 1.6% of the full set was active somewhere.
SMILES,KCNQ2 block,KCNQ2 enhance,Kir21 conf inh,HEK293 Tl flux,CHO-K1 ctr,KCNQ1 pot spec,KCNQ2 pot confirm,Kir21 spec,KCNQ2 W236L MoA
COc1ccccc1CN1C(=NC(=O)C2CCCCC2)SC2CS(=O)(=O)CC21 (stereo not given),i,1.2,x,x,x,x,x,x,x
C=CCN(c1nc(C)cc(OC)n1)S(=O)(=O)c1ccccc1,i,x,55%*,72%*,x,x,x,x,x
Fc1cccc(/C=N/Nc2ccc3ccccc3n2)c1,i,12*,i,i,-14,-21,-20,-30,x
CC(NCc1cc(Br)ccc1OCC(=O)NCc1ccccc1)c1ccccc1 (stereo not given),i,x,43%*,i,x,x,x,x,x
COCCn1c(-c2ccc(Br)cc2)nc2oc3cc(OC)ccc3c(=O)c2c1=O,i,x,x,x,x,x,x,x,x
O=C(CCc1nc2ccccc2[nH]1)Nc1ccc(F)cc1,i,x,x,x,x,x,x,x,x
Cc1cc(C)nc(/N=C(\N)Nc2ccc(C(C)C)cc2)n1,i,5.5*,i,i,100*,-15,-17,-42,x
c1ccc(Cc2noc(CN3CCN(CCOc4ccccc4)CC3)n2)cc1,i,x,x,x,x,x,x,x,x
CCOc1cc(N2CCOCC2)c(OCC)cc1NC(=O)CCC1CCCC1,i,25*,i,i,0.0*,220*,112*,-37,i
O=C(COc1cccc([N+](=O)[O-])c1)NN1C(=O)c2ccccc2C1=O,i,1,x,x,x,x,x,x,x
CCN(CC)CC(=O)Nc1ccc(C)cc1C(=O)c1ccccc1,i,x,x,x,x,x,x,x,x
CCOc1cccc(C(=O)Nc2ccccc2C(=O)N2CCOCC2)c1,i,x,x,x,x,x,x,x,x
O=C(NC(=S)N(Cc1ccccc1)Cc1ccccc1)c1ccccc1F,i,11*,i,218%*,110*,-1,22*,-40,i
COc1ccc(NC(=O)C2CCCO2)c(OC)c1 (stereo not given),i,x,x,x,x,x,x,x,x
Cn1c(-c2ccc(F)cc2)cnc1NCc1ccc(C#N)cc1,i,x,x,x,x,x,x,x,x
Cc1ccc(S(=O)(=O)CCC(=O)N2CCN(c3ccc([N+](=O)[O-])cc3)CC2)cc1,i,x,x,x,x,x,x,x,x
Cc1cccc(NC(=S)NC(=O)c2cc(-c3ccccc3)nc3ccccc23)c1,i,3.5,x,x,x,x,x,x,x
CCC(O)(CC)C(=O)N(Nc1ccc(C)cc1)c1ccc(C)cc1,i,5.6*,i,i,-6,-4,-1,-42,37%*
COc1ccc(S(=O)(=O)N(C)c2ccc(C(=O)Nc3cccnc3)cc2)cc1,i,3,x,x,x,x,x,x,x
COc1ccc(C(=O)COC(=O)CCNS(=O)(=O)c2ccccc2)cc1Br,i,1.7,x,x,x,x,x,x,x
Cc1cc(N/N=C/c2ccc(O)cc2)c2cccc(C)c2n1,i,1.1,x,x,x,x,x,x,x
CN(Cc1ccccc1)C(=S)NC(=O)c1cccs1,i,2.2,x,x,x,x,x,x,x
CCc1ccc2[nH]c(O)c(N=NC3=NC(=O)CS3)c2c1,i,x,x,x,x,x,x,x,x
COc1ccc(CCNc2ccc(N3C(=O)CC(C)C3=O)cc2[N+](=O)[O-])cc1OC (stereo not given),i,1.9,x,x,x,x,x,x,x
CC1CN(CC(=O)Nc2nc3ccccc3s2)CC(C)O1 (stereo not given),i,x,x,x,x,x,x,x,x
COc1ccccc1/C=C1\SC(=S)N(CC(=O)NC2CCS(=O)(=O)C2)C1=O (stereo not given),i,x,x,x,x,x,x,x,x
CCn1cc(C(=O)O)c(=O)c2cnc(N3CCN(C(=S)NC(=O)c4ccc(OC)cc4)CC3)nc21,i,0.79,x,x,x,x,x,x,x
CN(C)CC/C=C1\c2ccccc2Sc2ccc(Cl)cc21,i,0.23,26%*,i,x,x,x,x,x
